Source: PubChem BioAssay (National Center for Advancing Translational Sciences (NCATS))
VDR inhibitor – vitamin D3 receptor (human) inhibition; P11473; VDR-SRC2-3 peptide fluorescence polarization, 2 h; Potency, µM, for inactives: max response, negative = inhibition, usual class: inhibitors; 0.93% of 400,000 active
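VDR–SRC2-3 interaction, FP format. Cmpds 23 nl via pintool, brief spin, 2 h ambient incubation.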
Sfp inh – blocks B. subtilis Sfp PPTase activity. Q9F4F7. 3.5% of 310,000 active. Potency, µM, for the others: largest response in the series, negative = inhibition, usual class: inhibitors. Biochemical Sfp PPTase activity, qHTS;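 also: the enzyme is Sfp with the accession as filed and its product quenches rhodamine fluorescence; 0% = enzyme reaction without inhibitor and -100% = no enzyme wells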
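Fluorescence-quenching assay with 15 nM Sfp, 5 uM rhodamine-CoA and 12.5 uM BHQ-2-labelled ybbR peptide in pH 7.6 Hepes/MgCl2 buffer. Enzyme was pre-incubated with compound for 15 min at room temperature. Rate was taken from the 30-min fluorescence change (525/598 nm).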
ALOX12 inh – inhibitors of human 12S-lipoxygenase ALOX12; P18054; purified 12hLO, xylenol orange hydroperoxide absorbance; Potency, µM (doses to about 108 µM), without a hit: top-dose activity change, negative = inhibition, most hits filed as inhibitors; 1.1% of 580,000 active; AID 1671190
Target sequence (P18054 whole entry, looked up): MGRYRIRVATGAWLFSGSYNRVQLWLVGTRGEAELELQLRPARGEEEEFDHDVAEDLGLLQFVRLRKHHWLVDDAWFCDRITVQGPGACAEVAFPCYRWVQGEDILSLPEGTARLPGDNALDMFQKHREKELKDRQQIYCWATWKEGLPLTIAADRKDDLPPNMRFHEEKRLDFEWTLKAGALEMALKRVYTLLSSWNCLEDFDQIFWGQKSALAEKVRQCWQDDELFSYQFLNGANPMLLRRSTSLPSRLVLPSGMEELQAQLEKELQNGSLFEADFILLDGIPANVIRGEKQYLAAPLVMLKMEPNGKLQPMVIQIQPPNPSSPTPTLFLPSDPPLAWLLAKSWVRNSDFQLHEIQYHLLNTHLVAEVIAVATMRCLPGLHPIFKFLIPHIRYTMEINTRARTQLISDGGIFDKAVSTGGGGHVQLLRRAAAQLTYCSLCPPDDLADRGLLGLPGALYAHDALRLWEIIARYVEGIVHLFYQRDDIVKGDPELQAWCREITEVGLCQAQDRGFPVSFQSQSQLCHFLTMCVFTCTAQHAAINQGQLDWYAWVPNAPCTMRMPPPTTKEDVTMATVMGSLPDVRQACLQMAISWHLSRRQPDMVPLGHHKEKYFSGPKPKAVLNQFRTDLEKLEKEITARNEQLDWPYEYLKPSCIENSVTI
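Purified human 12hLO (150 nM final) in 25 mM Hepes, 0.01% Triton X-100, pH 7.0 was preincubated 15 min at room temperature with compound. Then 40 uM arachidonic acid was added, 30 min. Hydroperoxide was read by Fe-XO absorbance ratio 573/405 nm.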
PLK1 PBD block – inhibitors of human PLK1 polo-box domain binding; P53350; 2.8% of 360,000 active; Potency, µM, for inactives: max response, negative = inhibition, hits mostly inhibitors; Plk1 PBD binding of FITC phosphopeptide, fluorescence polarization; AID 720504; also: series mostly up to about 57 µM; nearly all actives have a fitted effect of over 65% in size
Numbers without * were called inactive; i = inactive; ? = inconclusive; · = not tested or not shown; [ ] = dose if it differs, or a comment. This is a sample that favours compounds with a hit; in the whole collection about 4.2% have one here. Calls follow the shape of the dose curve; as a rule, active = well fitted curve in the direction sought with a large enough effect; inconclusive = small, poorly fitted or top-dose-only effect, or another doubt; inactive = no such curve, though single readings can be large; an effect the other way counts as inactive or inconclusive. Unless noted, % is scaled to controls: 0 for no effect and ±100 for the full control effect; potency is read from the fitted curve at half-maximal effect.

SMILES	VDR inhibitor	Sfp inh	ALOX12 inh	PLK1 PBD block
COc1ccc(/C=C2\N=C(C)N(c3ccc4ccccc4c3)C2=O)cc1OC	-3%	0%	0%	3%
Cc1ccccc1CSc1nc2c(cnn2CCO)c(=O)[nH]1	·	·	14%	·
Cc1nc2c(c(-c3ccc(O)cc3)n1)CN(CCC(C)C)CCC2	·	·	3%[176 µM]	·
Cc1cc(=O)[nH]c(SCC(=O)NC2CCCCCCC2)n1	-10%	·	140%	3%
CCN(CC)c1ccc(/C=N/Nc2nc3ccccc3[nH]2)cc1	7%	-8%	?	-6%
O=C(N=Nc1ccc(NOC(=O)c2ccccc2Br)cc1)c1ccccc1O	·	79µM*	-13%	·
CCc1nc(SCC(=O)N2CCc3ccccc32)c2oc3ccccc3c2n1	3%	·	-1%	9%
O=C(CSc1nccc(=O)[nH]1)N1CCN(c2ccccc2)CC1	?	-16%	-8%	17µM*
COC1CCN(C(=O)c2ccnc(-c3nnc4ccc(Nc5ccccc5)nn34)c2)CC1	·	·	48%[176 µM]	·
O=C(CSc1nnc(NC(=O)c2ccccc2F)s1)NCc1ccc(F)cc1	12%	-14%	i	0%
C=CCn1cc(CN(Cc2ccco2)Cc2cccs2)c(C)n1	·	·	13µM*	·
CC(CCc1ccccc1)NC(=O)C1(CC(=O)NC(C)(C)C)CCCC1 (stereo not given)	·	·	25%	·
Cc1c(Cl)cccc1Nc1n[nH]c(=S)s1	-22%	·	22µM*	?
Cc1ccc2c(NC(=S)NC(=O)c3ccccc3)cccc2n1	-6%	56µM*	?	?
Cc1ccc(NC(=O)COC(=O)c2ccc(C)c(S(=O)(=O)N3CCOCC3)c2)cc1	-2%	·	-3%	1%
CCOC(=O)c1ccc(NC(=O)c2c(NCc3sccc3C)sc3c2CCCCC3)cc1	?	·	11µM*	·
CC(=O)N/N=C/c1ccccc1	·	·	2%	·
COc1ccc(-c2n[nH]c(=S)n2-c2ccc(C)cc2)cc1	?	?	18µM*	-26%
Cc1c(C(=O)N(C)CCC#N)oc2ccc(S(=O)(=O)N3CC(C)CC(C)C3)cc12 (stereo not given)	?	-2%	-13%	19µM*
O=C1/C(=C\c2ccc(Br)cc2)SC(=S)N1NS(=O)(=O)c1ccccc1	-1%	-17%	-29%	21µM*
Cc1nn(C)c(C)c1NC(=O)CCl	3%	7%	14µM*	-11%
CCNc1nc(OC)nc(Oc2ccc(=O)[nH]n2)n1	-4%	·	-9%	·
CCOc1cc(CNc2ccccc2SC)ccc1O	·	56µM*	·	·
c1coc(-c2nn3c(COc4ccc5c(c4)OCO5)nnc3s2)c1	·	·	-28%	·
O=[N+]([O-])c1ccc(S(=O)(=O)Nc2ccc(-c3ccccc3)cc2)cc1	·	·	-25%	-14%
SMILES	VDR inhibitor	Sfp inh	ALOX12 inh	PLK1 PBD block
Cc1noc(C)c1-c1nc(NCc2ccccc2)c2ccccc2n1	35µM*	-13%	?	·
CCCC(c1nnnn1CCOC)N1CCN(c2nc3ccccc3s2)CC1 (stereo not given)	?	?	-13%	5.3µM*
CC(C)NC(=S)N/N=C/c1sc(N2CCCCC2)nc1-c1cccs1	10%	-9%	35µM*	-24%
CN1C(=O)c2oc3ccc(Br)cc3c(=O)c2C1c1ccncc1 (stereo not given)	·	40µM*	·	·
O=C(/C=C/c1csc(-c2ccccc2)n1)c1ccccc1	·	·	-32%	·
O=c1[nH]c(N2CCCC2)nc2nccc(-c3ccccc3)c12	·	·	13%	·
Cc1cc(C)c2c(=O)n(CC(=O)Nc3ccc(Br)c(C)c3)sc2n1	?	3.2µM*	-106%	3µM*
NC1=NC(=O)C(Cc2ccc(F)cc2)S1 (stereo not given)	-15%	6%	?	24µM*
COC(=O)Nc1ccc([N+](=O)[O-])cc1OC	11%	15%	-28%	-2%
Cc1ccc(C(=O)N2CCC3(CC2)NC(=O)N(c2ccc(F)cc2)N3)cc1	·	·	3.2µM*	·
Cc1ccn2cc(-c3ccccc3)cc2c1	·	·	32µM*	·
